{"source": "PubChem BioAssay (Tox21)", "note": "Inconclusive results are not listed. Where a call stands in place of a potency, no number is given. Calls of active or inactive are those of the source. Calls follow the shape of the dose curve; as a rule, active = well fitted cell-killing curve with a large enough effect in the repeat runs; inconclusive = weak or mixed curves; inactive = no such curve, though single readings can be large or run the other way. Potency is read from the fitted curve at half-maximal effect.", "data": [{"assay": "qHTS assay to identify small molecule antagonists of the androgen receptor (AR) signaling pathway - cell viability counter screen (AID 743033; also: nearly all actives have a fitted effect of over 45% in size)", "settings": "AR-bla HEK293 viability, CellTiter-Glo luminescence, 16 h; series mostly up to 58.5 µM", "values": [{"smiles": "OCCC1CCCCN1", "note": "(centres undefined)", "Potency": "inactive"}, {"smiles": "Oc1ccc(Sc2ccc(O)cc2)cc1", "Potency": "inactive"}, {"smiles": "CCCC[C@H]1CN(CC2CCOCC2)C(=O)OC12CCN(C1(C)CCN(C(=O)c3c(C)ncnc3C)CC1)CC2", "Potency": "inactive"}, {"smiles": "O=C(O)COC(=O)Cc1ccccc1Nc1c(Cl)cccc1Cl", "Potency": "inactive"}, {"smiles": "Cc1cc(C)c(S(=O)(=O)O)cc1N=Nc1cc(S(=O)(=O)O)c2ccccc2c1O", "Potency": "inactive"}, {"smiles": "CN1CCC(OC(c2ccccc2)c2ccccc2)CC1", "Potency": "inactive"}, {"smiles": "c1ccc(OCc2ccc(CCCN3CCOCC3)cc2)cc1", "Potency": "inactive"}, {"smiles": "N#Cc1c(F)cccc1F", "Potency": "inactive"}, {"smiles": "CCOc1nc2cccc(C(=O)O)c2n1Cc1ccc(-c2ccccc2-c2nn[nH]n2)cc1", "Potency": "inactive"}, {"smiles": "NC(N)=NN=C(/C=C/c1ccc([N+](=O)[O-])o1)/C=C/c1ccc([N+](=O)[O-])o1", "Potency": "9.52 µM (active)"}, {"smiles": "Cc1ccccn1", "Potency": "inactive"}, {"smiles": "CCCCCCOC(=O)CCC", "Potency": "inactive"}, {"smiles": "COc1cc(C(C)(C)C)c(O)c(C(C)(C)C)c1", "Potency": "inactive"}, {"smiles": "CC(C)c1cccc(C(C)C)c1NC(=O)NS(=O)(=O)c1cc(C(C)(C)O)co1", "Potency": "inactive"}, {"smiles": "O=C(O)C(c1ccc(Cl)cc1)c1ccc(Cl)cc1", "Potency": "inactive"}, {"smiles": "COCCCCCCCCOCCC[Si](C)(O[Si](C)(C)C)O[Si](C)(C)C", "Potency": "6.92 µM (active)"}, {"smiles": "O=C(/C=C/c1ccc(O)c(O)c1)O[C@@H]1C[C@](O)(C(=O)O)C[C@@H](O)[C@H]1O", "Potency": "inactive"}, {"smiles": "O=C1[C@H](CC[C@H](O)c2ccc(F)cc2)[C@@H](c2ccc(O)cc2)N1c1ccc(F)cc1", "Potency": "inactive"}, {"smiles": "NC[C@H]1O[C@H](O[C@H]2[C@H](O)[C@@H](O[C@H]3O[C@H](CO)[C@@H](O)[C@H](N)[C@H]3O)[C@H](N)C[C@@H]2N)[C@H](O)[C@@H](O)[C@@H]1O", "Potency": "inactive"}]}]}
